# Experimental data published in PubChem BioAssay (EPA / NIEHS).
# Values joined by “and” are separate entries in the source; they are usually repeats but may differ in a detail not shown here. Equal entries are not always repeated. Active and inactive are the calls of the source. Rule for the calls: active = hit-call score of the fitted dose curve at least 0.9, where 1 is the maximum; inactive = score below 0.9.
# Key:
# [1] = ATG_E_Box_CIS: Attagene CIS-FACTORIAL HepG2 Assay for human Enhancer Box (E-box) (AID 2282936); details: HepG2 E-box cis-reporter transcription, actives raise or lower the signal
# Procedure, shortened: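 Transiently transfected HepG2, endogenous TF-driven reporters, 24 h dosing. Readout: RT-PCR plus capillary electrophoresis of fluorescent reporter fragments. Gain or loss of signal fitted bidirectionally against DMSO baseline.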
# [2] = ATG_M_61_CIS: Attagene CIS-FACTORIAL HepG2 Assay for M61 Transcription Factor (Internal Marker) (AID 2282937); details: HepG2 Attagene CIS-FACTORIAL M61 internal marker reporter; actives raise or lower the signal
# Procedure, shortened: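 HepG2 cells transiently transfected with cis-element-driven multiple reporter transcription units, dosed for 24 h. Reporter mRNA measured by RT-PCR, 6-FAM primer-extension labelling, HpaI digestion and capillary electrophoresis; bidirectional fit versus DMSO baseline.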
# [3] = ATG_EGR_CIS: Attagene CIS-FACTORIAL HepG2 Assay for human Early Growth Response 1 (EGR1) (AID 2282938); details: HepG2 Attagene CIS-FACTORIAL EGR reporter mRNA; actives raise or lower the signal
# Procedure, shortened: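 HepG2 cells transiently transfected with cis-promoter-driven multiplexed reporter transcription units; reporter mRNA measured 24 h after compound dosing by RT-PCR, 6-FAM primer extension, HpaI digestion and capillary electrophoresis. Bidirectional fit versus DMSO baseline.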
# [4] = ATG_M_19_CIS: Attagene CIS-FACTORIAL HepG2 Assay for M19 Transcription Factor (Internal Marker) (AID 2282939); details: HepG2 Attagene CIS-FACTORIAL M19 internal marker reporter; actives raise or lower the signal
# Procedure, shortened: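 Transfect HepG2 with MRTU reporter library → dose chemical, 24 h → isolate total RNA, reverse-transcribe with oligo(dT) → PCR, 6-FAM label, HpaI cut (2 h, 37 C) → capillary electrophoresis. Bidirectional fit vs DMSO.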
# [5] = ATG_ERE_CIS: Attagene CIS-FACTORIAL HepG2 Assay for Estrogen Response Element (ERE) (AID 2282940); details: HepG2 ERE cis-reporter, Attagene RNA transcript; actives raise or lower the signal
# Procedure, shortened: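 Transient MRTU transfection of human HepG2; cis-element promoters; 24 h dosing; total RNA → RT (oligo dT) → PCR → 6-FAM primer extension → HpaI digest → CE fluorescence. Bidirectional fit, DMSO baseline.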
# [6] = ATG_Ets_CIS: Attagene CIS-FACTORIAL HepG2 Assay for human Erythroblast Transformation Specific (ETS) (AID 2282941); details: HepG2 ETS cis-reporter transcription, actives raise or lower the signal
# Procedure, shortened: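 Multiplexed reporter transcript profiling: HepG2, 24 h treatment, total RNA to cDNA, PCR, 6-FAM labelling, HpaI cut, capillary electrophoresis. Gain- or loss-of-signal fitted against DMSO.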
# [7] = molecular target: Hepatocyte nuclear factor 3-beta (Homo sapiens) (UniProt Q9Y261); test: ATG_FoxA2_CIS: Attagene CIS-FACTORIAL HepG2 Assay for human Forkhead box A2 (FOXA2) (AID 2282942); details: HepG2 cis-reporter transcription factor activity, 24 h; actives raise or lower the signal
# Chain of Hepatocyte nuclear factor 3-beta (Homo sapiens) (Q9Y261 whole entry, looked up): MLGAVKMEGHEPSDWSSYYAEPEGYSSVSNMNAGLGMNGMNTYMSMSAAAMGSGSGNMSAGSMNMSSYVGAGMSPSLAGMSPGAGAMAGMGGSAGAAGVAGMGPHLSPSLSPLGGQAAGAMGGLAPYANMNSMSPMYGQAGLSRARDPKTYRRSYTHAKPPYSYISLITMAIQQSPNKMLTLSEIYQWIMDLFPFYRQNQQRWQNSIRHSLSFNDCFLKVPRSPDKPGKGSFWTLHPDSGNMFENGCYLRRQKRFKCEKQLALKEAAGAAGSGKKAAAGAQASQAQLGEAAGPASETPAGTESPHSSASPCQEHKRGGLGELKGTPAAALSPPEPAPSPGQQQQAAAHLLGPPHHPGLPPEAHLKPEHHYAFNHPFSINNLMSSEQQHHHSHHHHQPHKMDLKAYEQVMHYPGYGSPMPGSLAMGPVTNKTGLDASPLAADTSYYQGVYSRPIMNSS
# Procedure, shortened: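 HepG2 cells transiently transfected with multiple cis-regulated reporter transcription units, dosed for 24 h. Reporter mRNA measured by RT-PCR, 6-FAM labelling, HpaI digestion and capillary electrophoresis; bidirectional fitting against DMSO baseline.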
# [8] = ATG_FoxO_CIS: Attagene CIS-FACTORIAL HepG2 Assay for human Forkhead box O (FoxO) (AID 2282943); details: HepG2 Attagene cis-reporter, FoxO element, mRNA; actives raise or lower the signal
# Procedure, shortened: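 Transfected HepG2 reporter cells exposed to test chemical for 24 h; reporter RNA measured by reverse transcription, PCR and fluorescent capillary electrophoresis; curves fitted for increases and decreases against DMSO.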
# [9] = ATG_GATA_CIS: Attagene CIS-FACTORIAL HepG2 Assay for human GATA Binding Protein (AID 2282944); details: HepG2 GATA cis-element reporter, Attagene multiplex mRNA; actives raise or lower the signal
# Procedure, shortened: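 Transient MRTU transfection, HepG2, 24 h compound exposure. Total RNA → oligo(dT) RT → PCR → 6-FAM primer extension → HpaI cut → CE. Bidirectional fit vs DMSO.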
# [10] = ATG_GLI_CIS: Attagene CIS-FACTORIAL HepG2 Assay for human Zinc Finger Protein GLI1 (AID 2282945); details: HepG2, Attagene cis-factorial reporter mRNA, GLI element; actives raise or lower the signal
# Procedure, shortened: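 Transiently transfected HepG2 cells report endogenous transcription factor activity via cis-element-driven reporter units. After 24 h compound exposure, reporter mRNA was measured by RT-PCR with capillary electrophoresis; bidirectional fitting against DMSO baseline.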
SMILES,outcome [1],outcome [2],outcome [3],outcome [4],outcome [5],outcome [6],outcome [7],outcome [8],outcome [9],outcome [10],AC50 [1],AC50 [5],AC50 [7],AC50 [3],AC50 [2],AC50 [4],AC50 [9],AC50 [10]
COCCOCCO,inactive,inactive,inactive,inactive,inactive,inactive,inactive,inactive,inactive,inactive,,,,,,,,
CC1(C)CN=C(NN=C(/C=C/c2ccc(C(F)(F)F)cc2)/C=C/c2ccc(C(F)(F)F)cc2)NC1,,inactive,inactive,inactive,,inactive,,inactive,inactive,inactive,13.7 µM (active),0.303 µM (active),11.1 µM (active),,,,,
CCOP(=S)(S)OCC,inactive,inactive,inactive,inactive,inactive,inactive,inactive,inactive,inactive,inactive,,,,,,,,
N#Cc1ccc(O)cc1,inactive,inactive,inactive,inactive,inactive,inactive,inactive,inactive,inactive,inactive,,,,,,,,
Oc1ccccc1Br,inactive,inactive,inactive,inactive,inactive,inactive,inactive,inactive,inactive,inactive,,,,,,,,
CC(O)C(F)(F)C(F)(F)F (stereo not given),inactive,inactive,inactive,inactive,inactive,inactive,inactive,inactive,inactive,inactive,,,,,,,,
ClC(Cl)c1ccccc1,inactive,inactive,inactive,inactive,inactive,inactive,inactive,inactive,inactive,inactive,,,,,,,,
O=P(OCC(Br)CBr)(OCC(Br)CBr)OCC(Br)CBr (stereo not given),inactive,inactive,,inactive,inactive,inactive,inactive,inactive,inactive,inactive,,,,7.19 µM (active),,,,
CC1=C(C(=O)Nc2ccccc2)S(=O)(=O)CCO1,,inactive,,inactive,inactive,inactive,inactive,inactive,inactive,inactive,21.8 µM (active),,,10.7 µM (active),,,,
COC(=O)C(F)(F)C(F)(F)OC(F)(C(F)(F)F)C(F)(F)OC(F)=C(F)F (stereo not given),inactive,inactive,inactive,inactive,,inactive,inactive,inactive,inactive,inactive,,303 nM (active) and 563 nM (active) and 514 nM (active),,,,,,
Nc1ccc(Sc2ccc(N)cc2)cc1,inactive,inactive,inactive,inactive,,inactive,inactive,inactive,inactive,inactive,,14.4 µM (active),,,,,,
CCCN(CCC)c1c([N+](=O)[O-])cc(C(C)C)cc1[N+](=O)[O-],inactive,inactive,inactive,inactive,inactive,inactive,inactive,inactive,inactive,inactive,,,,,,,,
Cc1cc(C)c(C(=O)P(=O)(c2ccccc2)c2ccccc2)c(C)c1,,,,,,inactive,inactive,inactive,,,54.9 µM (active),8.69 µM (active),,41.3 µM (active),60.7 µM (active),61.5 µM (active),54.9 µM (active),60 µM (active)
C/C(=N\NC(=O)Nc1cc(F)cc(F)c1)c1ncccc1C(=O)O,inactive,inactive,inactive,inactive,inactive,inactive,inactive,inactive,inactive,inactive,,,,,,,,
CC(=O)c1ccc(-c2ccccc2)cc1,inactive,inactive,inactive,inactive,,inactive,inactive,inactive,inactive,inactive,,6.56 µM (active),,,,,,
O=C(O)C=CC(F)(C(F)(F)F)C(F)(F)F,inactive,inactive,inactive,inactive,inactive,inactive,inactive,inactive,inactive,inactive,,,,,,,,
O=C(O)C(F)(F)OC(F)(F)C(F)(F)OC(F)(F)F,inactive,inactive,inactive,inactive,inactive,inactive,inactive,inactive,inactive,inactive,,,,,,,,
CCNc1nc(Cl)nc(NC(C)(C)C)n1,inactive,inactive,inactive,inactive,,inactive,inactive,inactive,inactive,inactive,,8.92 µM (active),,,,,,
Cc1ccc([N+](=O)[O-])cc1C,inactive,inactive,inactive,inactive,inactive,inactive,inactive,inactive,inactive,inactive,,,,,,,,
CCN(CC)C1CCCCC1,inactive,inactive,inactive,inactive,inactive,inactive,inactive,inactive,inactive,inactive,,,,,,,,
Nc1ccc([N+](=O)[O-])cc1Cl,inactive,inactive,inactive,inactive,inactive,inactive,inactive,inactive,inactive,inactive,,,,,,,,
FC(F)(F)c1ccc(Cl)cc1,inactive,inactive,inactive,inactive,inactive,inactive,inactive,inactive,inactive,inactive,,,,,,,,
CCOC(=O)c1ccccc1C(=O)OCC,inactive,inactive,inactive,inactive,inactive,inactive,inactive,inactive,inactive,inactive,,,,,,,,
Cc1ccc2c(c1N)C(=O)c1ccccc1C2=O,inactive,inactive,inactive,inactive,,inactive,inactive,inactive,inactive,inactive,,5.24 µM (active),,,,,,
CCOP(=O)(O)C(N)=O,inactive,inactive,inactive,inactive,inactive,inactive,inactive,inactive,inactive,inactive,,,,,,,,
